DT40 TDP1 CPT: DT40-hTDP1 cell growth loss with CPT; 420,000 tested, 12% active; Potency, µM (top dose mostly 46.2 µM), for the others: at the top dose activity change, negative = growth inhibition, hits mostly inhibitors; chicken DT40 Tdp1-/-;hTDP1 cells + 20 nM CPT, ATP luminescence, 48 h; also: potency is read from the fitted curve at half-maximal effect; nearly all actives have a fitted effect of over 55% in size
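Chicken DT40 Tdp1-/- cells stably complemented with human TDP1 were seeded at 400 cells/well in medium containing 20 nM camptothecin, exposed to pin-transferred compounds, and grown at 37 °C for at least 48 hr. Viability was read as ATP luminescence.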
IL1B secr inh: inflammasome signaling inhibition, IL-1 beta readout | 360,000 tested, 4.7% active | AID 743279 | THP-1 LPS/ATP IL-1B secretion, AlphaLISA, 16 h; hits give low values | activity change, % at 57.5 µM; in the data active = activity change below about -50%; inconclusive = mostly about -30% to -49%
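THP-1 cells pretreated 1 hr with compounds (up to 57.5 uM final), then stimulated with LPS (250 ng/mL final) plus ATP (1.25 mM final); secreted IL-1B measured by AlphaLISA after 16 hr, decreased signal indicating inhibition.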
DT40 TDP1 no CPT: qHTS for Inhibitors of human tyrosyl-DNA phosphodiesterase 1 (TDP1): qHTS in cells in absence of CPT. AID 686978, 2013. Potency, µM (top dose mostly 46.2 µM), without a hit: at the highest dose activity change, negative = growth inhibition, hits mostly inhibitors. DT40 Tdp1-/- hTDP1 cells, no CPT, ATP luminescence, 48 h. 420,000 tested, 15% active; also: potency is read from the fitted curve at half-maximal effect; nearly all actives have a fitted effect of over 55% in size
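Seeded 400 DT40-hTDP1 cells/well (vehicle DMSO, no 20 nM CPT); pinned compounds; ≥48 hr at 37 °C; CellTiter-Glo luminescence as viability measure.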
HT1080 IDH1KD tx: toxicity to HT-1080 IDH1 knockdown cells (counter line). HT-1080 IDH1 knockdown viability, ATP luminescence, 48 h. Potency, µM (series often up to 46.1 µM), for inactives: at the top dose activity, negative = toxicity, most hits filed as cytotoxic. 360,000 tested, 2% active. AID 686971;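 also: potency is read from the fitted curve at half-maximal effect; 0% = DMSO wells and -100% = cell-free medium wells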
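% activity derives from luminescence (CellTiter-Glo), normalised to DMSO and no-cell wells. HT-1080-IDH1KD cells, 750/well, had 48 h compound exposure at 37 °C.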
HT1080-NT tox: kills 2HG-producing HT-1080-NT fibrosarcoma cells | HT-1080-NT fibrosarcoma viability, CellTiter-Glo ATP luminescence, 48 h | Potency, µM (doses to about 46.1 µM), for inactives: at the highest dose activity, negative = less viability, most hits filed as cytotoxic | 360,000 tested, 1.6% active;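 also: NT is the 2HG producing partner of a matched IDH1 knockdown line; potency is read from the fitted curve at half-maximal effect; 0% = DMSO-treated cells and -100% = media-only wells without cells; nearly all actives have a fitted effect of over 55% in size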
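Compounds were tested in concentration-response format on HT-1080-NT cells for 48 hours at 37 degrees C. Cell viability came from CellTiter-Glo luminescence; curves were classified by r2, response magnitude and activity.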
* marks the source's active call; other numbers are inactive results; i = inactive; ? = inconclusive; · = no result given. In the library only some 19% were active in any assay of this set; here they are far more common. Unless noted, calls follow the shape of the dose curve; as a rule, active = well fitted curve in the direction sought with a large enough effect; inconclusive = small, poorly fitted or top-dose-only effect, or another doubt; inactive = no such curve, though single readings can be large; an effect the other way counts as inactive or inconclusive. Unless noted, % is scaled to controls: 0 for no effect and ±100 for the full control effect.

SMILES	DT40 TDP1 CPT	IL1B secr inh	DT40 TDP1 no CPT	HT1080 IDH1KD tx	HT1080-NT tox
COC(=O)/C=C1/SC(=NC(=O)c2cccc([N+](=O)[O-])c2)NC1=O	?	?	?	11.3%	8.3%
Cc1ccc(NC(=O)Nc2c(C)[nH]c(=O)[nH]c2=O)cc1Cl	-8.2%	-8.9	2.4%	23.6%	23.4%
O=c1c2ccccc2nnn1COc1cccc(Cl)c1	-29.4%	-18.5	18.4µM*	5.5%	10.2%
CC1(c2nnc(-c3ccc(F)cc3)o2)CC(c2ccc([N+](=O)[O-])cc2)=NO1 (centres undefined)	-27.8%	-15.7	-26.8%	0.1%	-5.6%
COc1ccc(-n2nc(C(=O)NCC(=O)NCCCN3CC(C)CC(C)C3)c3ccccc3c2=O)cc1 (centres undefined)	1.9%	-8.3	-17.9%	-1.9%	-1.9%
COC(=O)[C@H](C(C)C)N(Cc1ccccc1)S(=O)(=O)CCN1CCN(c2ccccc2)CC1	?	19.4	?	-11.4%	2.2%
COCCNc1nc(NCc2ccccc2F)c2sccc2n1	18.4µM*	-19.1	18.4µM*	-27.9%	-18.7%
Cc1nn(Cc2c(Cl)cccc2Cl)c(C)c1NC(=O)c1cc(C(C)C)on1	18.4µM*	21.3	20.6µM*	23.1µM*	?
CCC1CN(C(=O)NCc2ccccc2)c2ccccc2O1 (centres undefined)	-13.2%	-24.7	?	-0.5%	1.7%
C[C@@H]1CN([C@@H](C)CO)S(=O)(=O)c2ccc(Br)cc2O[C@@H]1CN(C)C(=O)NC1CCCCC1	-0.7%	2.3	-22.0%	1.2%	-0.4%
C=CCNC(=S)N/N=C/c1ccc(C)cc1C	5.17µM*	-10.5	5.17µM*	16.4µM*	23.1µM*
Cc1sc2nc(CSCC(=O)Nc3ccccc3C#N)[nH]c(=O)c2c1C	?	1.4	16.4µM*	0.9%	0.5%
Cc1cc(N)nc(C)c1C#N	-14.0%	-10.6	-21.5%	-5.2%	-5.9%
CC(CCc1ccccn1)C(=O)c1ccccc1 (centres undefined)	7.8%	-19.6	4.4%	12.9%	-0.6%
O=S(=O)(c1ccc(OC(F)(F)F)cc1)N1CCN(c2nc(-c3ccccc3)nc3ccccc23)CC1	-16.9%	·	-20.1%	·	·
COc1ccc([C@H]2CN(CCc3ccccc3)C(=O)[C@@H]2CC(=O)Nc2ccccc2)cc1	?	-25.4	?	-4.0%	-7.5%
Cc1cc(C(=O)N2CCCC(C(=O)c3ccc(Cl)cc3C)C2)no1 (centres undefined)	18.4µM*	i	23.1µM*	-3.1%	-8.9%
CC(=O)N1CCCc2cc(S(=O)(=O)N(C)CC(=O)Nc3ccc(Cl)cc3C)ccc21	23.1µM*	·	23.1µM*	·	·
COc1ccccc1N1CCN(C2CCCCC2NS(=O)(=O)c2ccc(Cl)cc2)CC1 (centres undefined)	23.1µM*	-71.6*	23.1µM*	-25.7%	-25.7%
CCOC(=O)c1c(N)sn(-c2ccccc2C)c1=S	23.1µM*	-23.6	25.9µM*	-2.4%	-13.1%
CC(C)C(=O)c1cn(CC(=O)NCc2ccc3c(c2)OCO3)c2ccccc12	-28.3%	-22.6	?	-7.3%	-6.5%
COCCn1nnnc1C(c1ccccn1)N1CCN(c2cc(Cl)ccc2C)CC1 (centres undefined)	?	-2.2	?	-8.3%	-0.1%
OC(c1cc(-c2ccc(C(F)(F)F)cc2)nc(C(F)(F)F)c1)C1CCCCN1 (centres undefined)	1.64µM*	-104.0*	6.51µM*	?	?
COc1ccc([C@H]2C[C@H](O)[C@@H](n3cc(COC(=O)c4ccccc4)nn3)CN2C(=O)C2CCCCC2)cc1	5.6%	-15.8	?	-5.7%	-4.1%
COC(=O)c1cc([N+](=O)[O-])c(-n2cncn2)c([N+](=O)[O-])c1	5.8µM*	-14.0	5.8µM*	-3.4%	3.0%
SMILES	DT40 TDP1 CPT	IL1B secr inh	DT40 TDP1 no CPT	HT1080 IDH1KD tx	HT1080-NT tox
O=C(CSCc1nc2cccnc2n1C1CCCCC1)NCc1cccc(Br)c1	16.4µM*	·	20.6µM*	·	·
Cc1ccc2c(c1)nnn2C1CCN(S(=O)(=O)c2ccc(C(=O)N3C(C)CCCC3C)cc2)CC1 (centres undefined)	9.2µM*	-67.5*	9.2µM*	-22.8%	?
CCCCN(CC)Cc1ccc(CNC(=O)Nc2ccc(OCC)cc2)o1	?	-7.5	?	-10.0%	6.0%
CCN1CCN(c2cc(C)c3cc(NC(=S)N4CC(C)CC(C)C4)ccc3n2)CC1 (centres undefined)	?	-89.1*	?	16.4µM*	?
Cc1cc(C(=O)COC(=O)c2ccccc2NCCO)c(C)n1CC1CCCO1 (centres undefined)	?	24.0	14.6µM*	0.3%	-1.6%
CCOC(=O)C1=C[C@@H](CC)N(S(=O)(=O)c2ccc([N+](=O)[O-])cc2)[C@H]1c1ccccc1	20.6µM*	22.3	?	3.1%	7.2%
COc1cccc(-c2cnc3c(NC=O)cc(-c4cccc(NC(C)=O)c4)cn23)c1	18.4µM*	143.5	20.6µM*	?	?
CC(=O)N/C(=C\c1ccc(F)cc1)C(=O)OCc1ccccc1	0.8%	?	1.3%	-1.5%	4.6%
CC(=O)Nc1cccc(-c2ccnc3c2CC(C)(C(=O)Nc2ccccc2)O3)c1 (centres undefined)	-29.6%	-21.6	?	0.0%	-14.2%
COc1ccc2oc(C(=O)Nc3nc(-c4ccccn4)cs3)c(C)c2c1	5.8µM*	28.0	5.8µM*	?	-28.4%
COC(=O)C(/C=N/OCc1ccc([N+](=O)[O-])cc1)NC(=O)c1cccc(Cl)c1 (centres undefined)	-1.0%	31.3	-6.6%	1.6%	-1.6%
COC1c2ccccc2C(=O)N1CCc1ccc(Cl)cc1 (centres undefined)	-22.6%	-7.1	-6.0%	14.6%	7.2%
O=c1c(Cl)nc2cc(Cl)ccc2n1CCNc1ncc(C(F)(F)F)cc1Cl	0.517µM*	26.9	0.581µM*	3.3%	0.9%
CC(C(=O)NC(C)(C)C)n1c(C(c2ccccc2)c2ccccc2)nc2ccccc21 (centres undefined)	?	-2.1	?	?	-29.3%
COc1ccc(-c2oc3ccc(N4CCOCC4)cc3c2C#CCO)cc1	?	-22.8	?	?	?
Oc1ccc(C(c2nnnn2CCc2ccccc2)N2CCN(c3nc4ccccc4s3)CC2)cc1 (centres undefined)	16.4µM*	-50.0*	13µM*	-2.8%	6.6%
CC(C)n1c(O)c(/C=C2\C=NN=C2c2ccccc2)sc1=S	?	·	?	20.6µM*	20.6µM*
Nc1ccccc1Nc1cc(-c2ccccc2)nn1-c1cccc(Cl)c1	-15.4%	-52.1*	?	?	?
COc1ccc(C2/C(=C(/O)c3ccc4c(c3)CC(C)O4)C(=O)C(=O)N2CCCN2CCOCC2)cc1 (centres undefined)	-0.4%	5.8	14.8%	2.7%	15.3%
COC(=O)COc1ccc2oc(=O)cc(-c3cc4cccc(OC)c4o3)c2c1	-23.9%	35.6	1.3%	18.0%	15.5%

Screening data: PubChem BioAssay, National Center for Advancing Translational Sciences (NCATS)
